Experimental data taken from PubChem BioAssay (NCI).
Compounds without any hit were thinned out: in the full panel of roughly 83,000, 20% have a hit.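 Activity criterion: percent growth below 10, measured after cells in 96-well plates were exposed to a single compound concentration for 48 hours.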 A number with no mark means an inactive call. Calls of active or inactive are those of the source.

Tests used:
Experiment in all cases: NCI-60 one-dose screen, 48 h (100 = growth as untreated, 0 = no growth, -100 = all killed)
Details in all cases: 10 µM unless noted
SK-MEL-2 melanoma = test system: SK-MEL-2 melanoma
EKVX NSCLC = test system: EKVX NSCLC
SN12C renal = test system: SN12C renal
UO-31 renal = test system: UO-31 renal
TK-10 renal = test system: TK-10 renal
ACHN renal = test system: ACHN renal
A498 renal = test system: A498 renal
CCRF-CEM leukemia = test system: CCRF-CEM leukemia
MOLT-4 leukemia = test system: MOLT-4 leukemia
SR leukemia = test system: SR leukemia
RPMI-8226 leukemia = test system: RPMI-8226 leukemia
OVCAR-8 ovarian = test system: OVCAR-8 ovarian
OVCAR-5 ovarian = test system: OVCAR-5 ovarian
OVCAR-4 ovarian = test system: OVCAR-4 ovarian
SK-OV-3 ovarian = test system: SK-OV-3 ovarian
IGROV1 ovarian = test system: IGROV1 ovarian
OVCAR-3 ovarian = test system: OVCAR-3 ovarian
HS 578T breast = test system: HS 578T breast
NCI/ADR-RES ovarian = test system: NCI/ADR-RES ovarian

Compound	growth (SK-MEL-2 melanoma) [%]	growth (EKVX NSCLC)	growth (SN12C renal) [%]	growth (UO-31 renal)	growth (TK-10 renal) [%]	growth (ACHN renal)	growth (A498 renal)	growth (CCRF-CEM leukemia)	growth (MOLT-4 leukemia)	growth (SR leukemia)	growth (RPMI-8226 leukemia)	growth (OVCAR-8 ovarian) [%]	growth (OVCAR-5 ovarian) [%]	growth (OVCAR-4 ovarian)	growth (SK-OV-3 ovarian)	growth (IGROV1 ovarian) [%]	growth (OVCAR-3 ovarian) [%]	growth (HS 578T breast) [%]	growth (NCI/ADR-RES ovarian)
COC(=O)C(Cc1ccccc1)Nc1nc(NC(Cc2ccccc2)C(=O)OC)nc(N2CCOCC2)n1 (configuration not stated)	111	105%	104	81.2%	103	109%	107%	105%	101%	100%	98.5%	99.6	106	107%	103%	98.6	111	101	111%
O=C(NNc1nc2cc(F)ccc2n2c(CN3CCC(O)C3)ccc12)c1cnccn1 (configuration not stated)	20	10.1%	24.3	11%	20.5	14.3%	26.2%	10.3%	3.23% (active)	6.32% (active)	27.4%	13.8	41.4	18.9%	8.37% (active)	18.2	34.9	75.9	2.49% (active)
CN1CCN(c2ccc(/C=N/Nc3nc4ccccc4c(=O)n3-c3ccccc3)cc2)CC1	107	100%	103	95.5%	91.3	108%	89.8%	105%	104%	93.4%	101%	102	107	97.2%	109%	104	104	92.5	101%
NC(N)=Nc1ccc(Oc2cccc(NC(N)=Nc3ccc(Br)cc3)c2)cn1	84.3	62%	20.6	85%	69.1	95.5%	64.3%	58.5%	65%	34.5%	51.4%	68.1	66.7	71%	73.6%	37.9	64.9	44.2	100%
NC(=O)c1c(NC(=O)c2ccccc2C(F)(F)F)sc2c1CCC(=O)C2	45.5	24.3%	40.3	-7.49% (active)	28.1	8.24% (active)	85.9%	16.3%	19.9%	27.2%	-1.93% (active)	17.3	27	9.19% (active)	105%	31.2	12.3	32.5	14.9%
O=S(=O)(Oc1ccc(-c2nnc(Nc3ccccc3)s2)cc1)C(F)(F)C(F)(F)C(F)(F)C(F)(F)C(F)(F)C(F)(F)F	106	99.1%	98.7	98.2%	109	103%	99.5%	102%	-29.1% (active)	19.5%	105%	107	93.3	107%	108%	107	108	98.4	103%
O=C(NNc1nc2cc(F)ccc2n2c(CO)ccc12)c1cnccn1	21.7	4.53% (active)	21.5	8.71% (active)	21	10.2%	8.46% (active)	7.36% (active)	2.51% (active)	5.16% (active)	21%	10.9	36.4	20.5%	9.3% (active)	14.9	33.4	68.3	3.02% (active)
CCC1=Cc2cc(OC)ccc2OC12C=Cc1cc(OC)ccc1O2 (configuration not stated)	52.5	46.2%	34.8	53%	100	45%	3.41% (active)	10.9%	11%	15.8%	19.5%	41.3	29.3	56.8%	24%	30.1	16	15.3	11.7%
